Some test systems named below: NCI-H23 lung; NCI-H322M lung; HOP-62 NSCLC; NCI-H460 lung; NCI-H522 lung; A549/ATCC NSCLC; 786-0 renal; DU-145 prostate; K-562 leukemia; MDA-MB-231 breast; RXF 393 renal; SF-268 CNS; SF-539 CNS; UACC-257 melanoma; M14 melanoma; HCT-15 colon; COLO 205 colon; MALME-3M melanoma; SF-295 CNS.
Holding throughout (test): NCI-60 one-dose screen, 48 h (100 = growth as untreated, 0 = no growth, -100 = all killed)
Common to all, as to details: 10 µM unless noted

About 83,000 compounds went through this panel and 20% of them were active in at least one assay; those are over-represented in the sample as a whole.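 Compound tested at a single concentration for 48 hours in 96-well plates; a percent growth value below 10 was scored as active.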 Unmarked numbers belong to inactive results. Active and inactive are the calls of the source.

On to `CNc1ccc(CSc2ccc(Cl)cc2)cc1`, for which the growth in the test with NCI-H23 lung was 108%; in the test with NCI-H322M lung, 123%; in the test on HOP-62 NSCLC, 87.4%; in the test on NCI-H460 lung it was 105%; in the test with NCI-H522 lung, 75.6%; in the test on A549/ATCC NSCLC, 93.6%. Further, the growth with 786-0 renal was 71%; in the test with DU-145 prostate it was 127%; in the test on K-562 leukemia, 82%; with MDA-MB-231 breast, 103%; in the test with RXF 393 renal it was 111%; in the test on SF-268 CNS it was 96.3%. Also, the growth with SF-539 CNS was 98.2%; in the test on UACC-257 melanoma, 97.4%; in the test on M14 melanoma it was 103%; in the test on HCT-15 colon it was 94.8%.

Regarding `O=C(Nc1ccncc1)C(=O)c1cn(S(=O)(=O)c2cccc(F)c2)c2ccccc12`, the growth is 34% with NCI-H23 lung; 101% in the test on NCI-H322M lung; 52.7% with HOP-62 NSCLC; 65.4% with NCI-H460 lung; -12.5% (active) with NCI-H522 lung; 67.3% in the test on A549/ATCC NSCLC. The growth in the test with 786-0 renal is 61.7%; in the test with COLO 205 colon, 106%; in the test on DU-145 prostate, 50%; with K-562 leukemia, 23.9%; in the test with MALME-3M melanoma, 58.2%; with MDA-MB-231 breast, 67.4%. For the same compound, the growth in the test on RXF 393 renal is 59.9%; with SF-268 CNS it was 75.9%; in the test with SF-539 CNS it was 27.3%; in the test on UACC-257 melanoma, 75.6%; with M14 melanoma it was 26.8%; with HCT-15 colon it was 25.3%.

Take `Oc1ccc(-c2nn(-c3ccccc3)cc2-c2nc3ccccc3s2)cc1`: the growth with NCI-H23 lung was 89.6%; with NCI-H322M lung it was 97.3%; in the test on HOP-62 NSCLC, 104%; in the test on NCI-H460 lung, 91.3%; in the test with NCI-H522 lung, 101%; in the test with A549/ATCC NSCLC it was 91.2%. Also, the growth with 786-0 renal is 105%; in the test on COLO 205 colon it was 106%; in the test with DU-145 prostate it was 106%; with K-562 leukemia, 78.6%; in the test with MALME-3M melanoma it was 98.8%; in the test on MDA-MB-231 breast, 81.5%. Further, the growth with RXF 393 renal is 104%; in the test on SF-268 CNS it was 97.3%; with SF-295 CNS, 106%; with SF-539 CNS, 102%; with UACC-257 melanoma, 107%; in the test on M14 melanoma it was 101%. For the same compound, the growth in the test with HCT-15 colon is 81.6%.

For `COc1ccc2nc(-c3ccc(-n4cncc4-c4ccc(OC)c(N)c4)cc3)sc2c1`, the growth in the test with NCI-H23 lung was 108%; in the test on NCI-H322M lung, 95.3%; in the test with HOP-62 NSCLC it was 116%; with NCI-H460 lung it was 100%; with NCI-H522 lung it was 82%; in the test on A549/ATCC NSCLC, 93.5%. The growth is 111% in the test on 786-0 renal; 105% in the test with COLO 205 colon; 119% with DU-145 prostate; 90.6% in the test on K-562 leukemia; 131% in the test with MALME-3M melanoma; 104% in the test on MDA-MB-231 breast. The growth with RXF 393 renal was 113%; with SF-268 CNS it was 109%; with SF-295 CNS, 99.8%; in the test on SF-539 CNS it was 105%; in the test with UACC-257 melanoma, 109%; in the test on M14 melanoma it was 110%. Moreover, the growth with HCT-15 colon is 97.4%.

As for `CC[N+](CC)(CCOCCOCC[N+](CC)(CC)Cc1ccc([N+](=O)[O-])cc1)Cc1ccc([N+](=O)[O-])cc1`, the growth in the test with NCI-H23 lung is 99.2%; with NCI-H322M lung, 117%; in the test with HOP-62 NSCLC, 76.4%; in the test on NCI-H460 lung, 96.8%; in the test on NCI-H522 lung, 93.4%; in the test on 786-0 renal, 109%. The growth was 106% with COLO 205 colon; 119% in the test with DU-145 prostate; 98% in the test on K-562 leukemia; 105% with MALME-3M melanoma; 91.3% in the test with MDA-MB-231 breast; 110% in the test with RXF 393 renal. Further, the growth in the test on SF-268 CNS is 98.6%; in the test on SF-295 CNS it was 103%; in the test with SF-539 CNS, 105%; in the test with UACC-257 melanoma it was 90.9%; in the test on M14 melanoma it was 101%; in the test with HCT-15 colon it was 105%.

For `C=C(C)[C@H]1CC/C(C)=C/CC[C@]2(C)O[C@H]2CC/C(C=O)=C\C1O` (some centres undefined), the growth in the test with NCI-H23 lung is 112%; in the test with NCI-H322M lung, 111%; in the test on HOP-62 NSCLC, 105%; in the test with NCI-H460 lung, 104%; in the test on NCI-H522 lung, 113%; in the test with A549/ATCC NSCLC, 108%. Besides, the growth was 115% in the test with 786-0 renal; 106% in the test with DU-145 prostate; 124% in the test with K-562 leukemia; 92.4% in the test with MDA-MB-231 breast; 111% in the test on RXF 393 renal; 106% with SF-268 CNS. In addition, the growth in the test on SF-539 CNS is 106%; in the test with UACC-257 melanoma, 154%; in the test on M14 melanoma, 115%; in the test with HCT-15 colon, 118%.

For `CN(C)c1ccc2[nH]c3c(C(N)=O)cc(=O)c(=O)c=3oc2c1`, the growth is 34.9% with NCI-H23 lung; 109% in the test on NCI-H322M lung; 20.7% in the test on HOP-62 NSCLC; 38.4% with NCI-H460 lung; 11.2% in the test on NCI-H522 lung; 33.8% in the test on A549/ATCC NSCLC. The growth is 80.4% in the test with 786-0 renal; 101% in the test on COLO 205 colon; 71.9% in the test on DU-145 prostate; 7.27% (active) in the test with K-562 leukemia; 87.7% in the test on MALME-3M melanoma; 62.6% in the test on MDA-MB-231 breast. The growth was 52.1% in the test on RXF 393 renal; 79.8% in the test on SF-268 CNS; 78.9% in the test with SF-295 CNS; 7.15% (active) in the test with SF-539 CNS; 91% in the test with UACC-257 melanoma; 61.5% in the test with M14 melanoma. Moreover, in the test on HCT-15 colon, the growth is 24.8%.

For `O=C1Cc2cc(CCN3CCN(CCOCCO)CC3)c(Cl)cc2N1Cc1ccc(-c2ccccc2-c2nn[nH]n2)cc1`, the growth in the test on NCI-H23 lung was 85.8%; with NCI-H322M lung, 108%; in the test on HOP-62 NSCLC, 91.6%; with NCI-H460 lung, 90%; in the test with NCI-H522 lung it was 79.4%; in the test with A549/ATCC NSCLC, 87.1%. For the same compound, the growth in the test on 786-0 renal was 86.8%; with DU-145 prostate, 117%; with MALME-3M melanoma it was 91.8%; in the test on MDA-MB-231 breast, 92.1%; in the test on RXF 393 renal, 113%; in the test with SF-268 CNS, 117%. The growth in the test with SF-295 CNS is 93.5%; in the test with UACC-257 melanoma, 81.4%; in the test with M14 melanoma, 92.6%; with HCT-15 colon, 86.6%.

Turning to `Cc1cc(C(=O)O)c(C)cc1C(=O)O`, the growth in the test with NCI-H23 lung was 107%; with NCI-H322M lung, 76.8%; in the test with HOP-62 NSCLC, 93.5%; in the test with NCI-H460 lung, 119%; in the test with NCI-H522 lung, 96.5%; with A549/ATCC NSCLC, 103%. In addition, the growth is 101% in the test with 786-0 renal; 120% with COLO 205 colon; 120% in the test with DU-145 prostate; 101% with K-562 leukemia; 89.5% in the test with MALME-3M melanoma; 114% in the test with MDA-MB-231 breast. The growth in the test with RXF 393 renal is 116%; in the test with SF-268 CNS, 115%; in the test with SF-539 CNS it was 113%; in the test on UACC-257 melanoma, 104%; in the test on M14 melanoma it was 101%; with HCT-15 colon, 104%.
